The panel holds about 83,000 compounds, 20% with a hit somewhere; the sample as a whole holds those more often.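 Single-concentration screen, 48 h exposure, 96-well plates. Endpoint: percent growth. Below 10 = active.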 Active and inactive are the calls of the source.
Tests used:
Test in all cases: NCI-60 one-dose screen, 48 h (100 = growth as untreated, 0 = no growth, -100 = all killed)
Settings in all cases: 10 µM
NCI-H23 lung = test system: NCI-H23 lung
NCI-H226 lung = test system: NCI-H226 lung
NCI-H322M lung = test system: NCI-H322M lung
HOP-62 NSCLC = test system: HOP-62 NSCLC
NCI-H460 lung = test system: NCI-H460 lung
HOP-92 NSCLC = test system: HOP-92 NSCLC
NCI-H522 lung = test system: NCI-H522 lung
A549/ATCC NSCLC = test system: A549/ATCC NSCLC
786-0 renal = test system: 786-0 renal
COLO 205 colon = test system: COLO 205 colon

Measured: growth

CN(C)CCCN(Cc1ccccc1O)C(=S)Nc1ccc(Cl)cc1
inactive: NCI-H23 lung 108% | NCI-H226 lung 94.5% | NCI-H322M lung 98.1% | HOP-62 NSCLC 108% | NCI-H460 lung 102% | HOP-92 NSCLC 86.8% | NCI-H522 lung 96% | A549/ATCC NSCLC 98.1% | 786-0 renal 107% | COLO 205 colon 113%

NC1CCC(Nc2nc(NCc3ccc(-c4ccccc4O)nc3)c3ncn(C4CCCC4)c3n2)CC1 (stereo not given)
active: NCI-H23 lung -50.2% | NCI-H226 lung -3.35% | HOP-62 NSCLC -9.04% | NCI-H460 lung -8.3% | HOP-92 NSCLC -17.7% | NCI-H522 lung -55.2% | A549/ATCC NSCLC -25.2% | 786-0 renal -38.3% | COLO 205 colon -70.4%
inactive: NCI-H322M lung 10.1%

Cn1c([N+](=O)[O-])cnc1C=C1C(=O)c2ccccc2C1=O
active: NCI-H522 lung 3.27%
inactive: NCI-H23 lung 53.7% | NCI-H226 lung 81.7% | NCI-H322M lung 72.7% | HOP-62 NSCLC 74.7% | NCI-H460 lung 68.9% | HOP-92 NSCLC 20.4% | A549/ATCC NSCLC 65.6% | 786-0 renal 41.1% | COLO 205 colon 42.3%

C=CCOc1ccc2c(c1)CC=C1[C@@H]2CC[C@]2(C)C(=O)/C(=N/O)C[C@@H]12
inactive: NCI-H23 lung 95.1% | NCI-H226 lung 96.1% | NCI-H322M lung 81.2% | HOP-62 NSCLC 103% | NCI-H460 lung 60.3% | HOP-92 NSCLC 101% | NCI-H522 lung 80.7% | A549/ATCC NSCLC 84.3% | 786-0 renal 79.2% | COLO 205 colon 91.3%

COc1cc(-c2nc3ccccc3[nH]2)ccc1OCC(=O)N=Nc1c(O)[nH]c2ccccc12
inactive: NCI-H23 lung 90% | NCI-H226 lung 105% | NCI-H322M lung 96% | HOP-62 NSCLC 99.6% | NCI-H460 lung 109% | HOP-92 NSCLC 78.1% | NCI-H522 lung 80.1% | A549/ATCC NSCLC 105% | 786-0 renal 97.8% | COLO 205 colon 74.6%

CCN(CC)CCCOC(=O)Nc1ccccc1Cl
inactive: NCI-H23 lung 108% | NCI-H226 lung 108% | NCI-H322M lung 129% | HOP-62 NSCLC 112% | NCI-H460 lung 115% | HOP-92 NSCLC 94.9% | NCI-H522 lung 102% | A549/ATCC NSCLC 107% | 786-0 renal 98.9% | COLO 205 colon 118%

c1ccc(OCCC[P+](c2ccccc2)(c2ccccc2)c2ccccc2)cc1
active: NCI-H23 lung 1.67% | HOP-92 NSCLC -31.3% | NCI-H522 lung -7.37% | COLO 205 colon -35.6%
inactive: NCI-H226 lung 47.4% | NCI-H322M lung 20.4% | HOP-62 NSCLC 22% | NCI-H460 lung 12.5% | A549/ATCC NSCLC 25.6% | 786-0 renal 23.1%

COc1ccc2oc(=O)cc(C(c3ccc[nH]3)c3ccc[nH]3)c2c1
active: NCI-H226 lung 7.92% | HOP-62 NSCLC 4.73% | NCI-H460 lung 4.57% | NCI-H522 lung -23.1% | A549/ATCC NSCLC -7.88% | COLO 205 colon -71.5%
inactive: NCI-H23 lung 26% | NCI-H322M lung 27.7% | HOP-92 NSCLC 32.6% | 786-0 renal 17.2%

C#CCn1c(-c2cccc(OCCCCl)c2)nc2c1c(=O)n(C)c(=O)n2C
inactive: NCI-H23 lung 79.5% | NCI-H226 lung 62.5% | NCI-H322M lung 92.1% | HOP-62 NSCLC 81.4% | NCI-H460 lung 93.5% | HOP-92 NSCLC 49.9% | NCI-H522 lung 52% | A549/ATCC NSCLC 92% | 786-0 renal 86.5% | COLO 205 colon 96.8%

CCc1ccc(-c2nnc(COc3ccc(-c4nc5cc(Cl)c(Cl)cc5[nH]4)cc3OC)o2)cc1
inactive: NCI-H23 lung 67.8% | NCI-H226 lung 103% | NCI-H322M lung 83.6% | HOP-62 NSCLC 102% | NCI-H460 lung 24.5% | HOP-92 NSCLC 72.2% | NCI-H522 lung 82.8% | A549/ATCC NSCLC 39.3% | 786-0 renal 77.1% | COLO 205 colon 57.1%

C[n+]1c(/C=C/c2c[nH]c3ccccc23)ccc2ccccc21
inactive: NCI-H23 lung 71.5% | NCI-H226 lung 62.3% | NCI-H322M lung 69.8% | HOP-62 NSCLC 75.4% | NCI-H460 lung 34.5% | HOP-92 NSCLC 37.9% | NCI-H522 lung 53.4% | A549/ATCC NSCLC 46.6% | 786-0 renal 82.9% | COLO 205 colon 45.8%

Fc1ccc(-c2cc(C(Cl)Cl)no2)cc1
inactive: NCI-H23 lung 95.5% | NCI-H226 lung 87.2% | NCI-H322M lung 93.4% | HOP-62 NSCLC 98.2% | NCI-H460 lung 101% | HOP-92 NSCLC 99.4% | NCI-H522 lung 114% | A549/ATCC NSCLC 122% | 786-0 renal 110% | COLO 205 colon 115%

CC(=O)OC1Oc2ccccc2-c2oc(=O)c(-c3cc(=O)oc4cc(O)ccc34)cc21 (stereo not given)
inactive: NCI-H23 lung 80.8% | NCI-H226 lung 91.5% | NCI-H322M lung 89.2% | HOP-62 NSCLC 93.8% | NCI-H460 lung 93.8% | HOP-92 NSCLC 44.8% | NCI-H522 lung 69.6% | A549/ATCC NSCLC 84.3% | 786-0 renal 80.4% | COLO 205 colon 101%

CCN1CCN(c2ccc(Nc3ncnc4c3nnn4CCc3cc(OC)cc(OC)c3)cc2)CC1
inactive: NCI-H23 lung 88.8% | NCI-H226 lung 85.8% | NCI-H322M lung 95.6% | HOP-62 NSCLC 99.4% | NCI-H460 lung 106% | HOP-92 NSCLC 89.6% | NCI-H522 lung 96.1% | A549/ATCC NSCLC 95.5% | 786-0 renal 99.6% | COLO 205 colon 89.3%

O=C(O)CNS(=O)(=O)c1ccc(OCCOc2ccc(S(=O)(=O)NCC(=O)O)cc2)cc1
inactive: NCI-H23 lung 95.9% | NCI-H226 lung 100% | NCI-H322M lung 97.4% | HOP-62 NSCLC 92.8% | NCI-H460 lung 109% | HOP-92 NSCLC 104% | NCI-H522 lung 88.9% | A549/ATCC NSCLC 104% | 786-0 renal 104% | COLO 205 colon 99.8%

O=c1ccc2nc(-c3ccccc3)nn(-c3ccccc3)c-2c1
active: HOP-92 NSCLC -33% | NCI-H522 lung -90.5% | COLO 205 colon -78.8%
inactive: NCI-H23 lung 54.4% | NCI-H226 lung 68.1% | NCI-H322M lung 88.2% | HOP-62 NSCLC 69.5% | NCI-H460 lung 81.4% | A549/ATCC NSCLC 73.7% | 786-0 renal 48.6%

COc1ccc(-c2nsc3c2NC(=O)CC3c2cccc(Cl)c2)cc1 (stereo not given)
active: HOP-92 NSCLC -2.09% | NCI-H522 lung -6.59% | COLO 205 colon -40.6%
inactive: NCI-H23 lung 46.9% | NCI-H226 lung 75% | NCI-H322M lung 36% | HOP-62 NSCLC 27.8% | NCI-H460 lung 13.3% | A549/ATCC NSCLC 30.2% | 786-0 renal 46.4%

O=C1/C(=C/c2ccc(O)cc2)CSc2ccc(Cl)cc21
active: NCI-H522 lung -26.2%
inactive: NCI-H23 lung 91.3% | NCI-H226 lung 82.2% | NCI-H322M lung 92.3% | HOP-62 NSCLC 90.9% | NCI-H460 lung 96.5% | HOP-92 NSCLC 75.6% | A549/ATCC NSCLC 86.7% | 786-0 renal 85.5% | COLO 205 colon 108%

Fc1ccc(Nc2ccnc(N3CCN(c4ccnc5cc(Cl)ccc45)CC3)n2)cc1
active: HOP-92 NSCLC -7.36%
inactive: NCI-H23 lung 44.5% | NCI-H226 lung 54% | NCI-H322M lung 65.5% | HOP-62 NSCLC 62.8% | NCI-H460 lung 38% | NCI-H522 lung 43.4% | A549/ATCC NSCLC 25% | 786-0 renal 37.1% | COLO 205 colon 34.7%

Cc1nc2ccc(-n3c(-c4ccc(Cl)cc4)nc4ccccc4c3=O)cc2n1Cc1ccccc1
inactive: NCI-H23 lung 87.8% | NCI-H226 lung 87.8% | NCI-H322M lung 96.5% | HOP-62 NSCLC 81.9% | NCI-H460 lung 102% | HOP-92 NSCLC 80.3% | NCI-H522 lung 74.2% | A549/ATCC NSCLC 79.6% | 786-0 renal 105% | COLO 205 colon 93.8%

COc1cc(Nc2ccnc(N3CCN(c4ccnc5cc(Cl)ccc45)CC3)n2)cc(OC)c1
active: NCI-H23 lung 9.65% | NCI-H226 lung 9.15% | HOP-62 NSCLC 9.41% | NCI-H460 lung 6% | HOP-92 NSCLC -16.6% | NCI-H522 lung -23.2% | A549/ATCC NSCLC 7.47% | 786-0 renal -17.9% | COLO 205 colon -10.7%
inactive: NCI-H322M lung 23.2%

COc1ccc(-c2[nH]ncc2/C=C/c2cc(C(F)(F)F)[nH]c(=O)n2)cc1
inactive: NCI-H23 lung 99.4% | NCI-H226 lung 96.9% | NCI-H322M lung 98.1% | HOP-62 NSCLC 96% | NCI-H460 lung 110% | HOP-92 NSCLC 59.3% | NCI-H522 lung 75.7% | A549/ATCC NSCLC 104% | 786-0 renal 89.8% | COLO 205 colon 113%

CCCCOCC(=O)NC(NP(=O)(N(C)C)N(C)C)C(Cl)(Cl)Cl (stereo not given)
inactive: NCI-H23 lung 101% | NCI-H226 lung 109% | NCI-H322M lung 127% | HOP-62 NSCLC 81.2% | NCI-H460 lung 110% | HOP-92 NSCLC 97.7% | NCI-H522 lung 107% | A549/ATCC NSCLC 102% | 786-0 renal 92.5% | COLO 205 colon 109%

CCOc1nc(-c2ccccc2)cc2c(O)c(C(=O)N/N=C/c3ccc(OC)cc3)[nH]c(=O)c12
inactive: NCI-H23 lung 97.9% | NCI-H226 lung 109% | NCI-H322M lung 124% | HOP-62 NSCLC 105% | NCI-H460 lung 101% | HOP-92 NSCLC 74.6% | NCI-H522 lung 83.1% | A549/ATCC NSCLC 110% | 786-0 renal 116% | COLO 205 colon 87.7%

Cc1ccc2c3c(cccc13)-c1ccccc1C2=O
inactive: NCI-H23 lung 86.5% | NCI-H226 lung 91.1% | NCI-H322M lung 92.4% | HOP-62 NSCLC 93.6% | NCI-H460 lung 96.2% | HOP-92 NSCLC 108% | NCI-H522 lung 67.1% | A549/ATCC NSCLC 81.8% | 786-0 renal 99.4% | COLO 205 colon 93.9%

COc1ccc2nc(/C=C/c3ccc(N(C)C)cc3)sc2c1
inactive: NCI-H23 lung 89.5% | NCI-H226 lung 99.5% | NCI-H322M lung 99.6% | HOP-62 NSCLC 108% | NCI-H460 lung 110% | HOP-92 NSCLC 93.3% | NCI-H522 lung 90.6% | A549/ATCC NSCLC 105% | 786-0 renal 93% | COLO 205 colon 145%

CC1(C)Cc2c(cn(Cc3ccccc3)c2-c2ccccc2)-c2oncc21
inactive: NCI-H23 lung 96.7% | NCI-H226 lung 92.2% | NCI-H322M lung 126% | HOP-62 NSCLC 107% | NCI-H460 lung 113% | HOP-92 NSCLC 67.8% | NCI-H522 lung 90.1% | A549/ATCC NSCLC 86.2% | 786-0 renal 97.5% | COLO 205 colon 103%

Oc1ccc(/C=N\Nc2ccccn2)c(O)c1
active: NCI-H23 lung 1.98% | NCI-H322M lung -5.61% | HOP-62 NSCLC 2.96% | NCI-H460 lung 3.15% | 786-0 renal -13.2%
inactive: NCI-H226 lung 41.7% | HOP-92 NSCLC 38.1% | NCI-H522 lung 23.7% | A549/ATCC NSCLC 26.6% | COLO 205 colon 69.1%

Reference: PubChem BioAssay (NCI)
